About 83,000 compounds went through this panel and 20% of them were active in at least one assay; those are over-represented in the sample as a whole.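 Growth was measured after 48 h exposure to one concentration of compound in 96-well plates. Values under 10 count as active.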 Unmarked numbers belong to inactive results. Active and inactive are the calls of the source.

Test systems include HCT-15 colon; HT29 colon; SNB-75 CNS; SNB-19 CNS; U251 CNS; PC-3 prostate; SK-MEL-5 melanoma; UACC-62 melanoma; LOX IMVI melanoma; SK-MEL-28 melanoma.
Holding throughout (test): NCI-60 one-dose screen, 48 h (100 = growth as untreated, 0 = no growth, -100 = all killed)
Common to all, as to conditions: 10 µM unless noted

Consider `COc1ccccc1NCc1cccn1Cc1ccc(F)cc1`, for which the growth in the assay with HCT-15 colon is 98.3%; in the assay on HT29 colon, 102%; in the assay on SNB-75 CNS, 104%; with SNB-19 CNS, 96%; in the assay on U251 CNS, 98.8%; in the assay on PC-3 prostate, 97.3%. Besides, the growth in the assay on SK-MEL-5 melanoma was 97.4%; in the assay with UACC-62 melanoma, 89.8%; with LOX IMVI melanoma, 97%; in the assay on SK-MEL-28 melanoma, 97.4%.

In the case of `Nc1ncc(-c2ccc(NS(=O)(=O)c3ccc(Cl)c(Cl)c3)cc2)[nH]1`, the growth was 94.6% in the assay with HCT-15 colon; 107% with HT29 colon; 90.9% with SNB-75 CNS; 87.7% in the assay with SNB-19 CNS; 92.3% with U251 CNS; 76.5% in the assay with PC-3 prostate. For the same compound, the growth in the assay with SK-MEL-5 melanoma was 97.2%; in the assay on UACC-62 melanoma, 78.2%; with LOX IMVI melanoma it was 89.5%; in the assay on SK-MEL-28 melanoma it was 99.3%.

Take `O=C(CNc1nc(-c2cccc([N+](=O)[O-])c2)cs1)Nc1cccc(Cl)c1`: the growth with HCT-15 colon is 98.4%; in the assay on HT29 colon, 116%; in the assay with SNB-75 CNS it was 101%; with SNB-19 CNS, 99.5%; in the assay with U251 CNS, 106%; in the assay with PC-3 prostate, 98.5%. Further, the growth was 103% in the assay on SK-MEL-5 melanoma, 92.7% in the assay on UACC-62 melanoma, 115% in the assay on LOX IMVI melanoma and 104% in the assay on SK-MEL-28 melanoma.

`CCOC(=O)c1c(N)c(C#N)cn1-c1cc(OC)c(OC)c(OC)c1`: the growth is 106% with HCT-15 colon; 107% with HT29 colon; 92.7% in the assay with SNB-75 CNS; 101% with SNB-19 CNS; 114% with U251 CNS; 105% with PC-3 prostate. Besides, the growth was 111% with SK-MEL-5 melanoma, 101% in the assay with UACC-62 melanoma, 97.8% with LOX IMVI melanoma and 108% in the assay on SK-MEL-28 melanoma.

Consider `CC(C)C[C@@H]1N[C@@]2(C(=O)Nc3ccccc32)[C@@H](c2ccc(F)cc2)[C@@H]1C(=O)c1ccc(O)cc1`, for which the growth with HCT-15 colon was 93%; in the assay on HT29 colon it was 105%; with SNB-75 CNS, 96.8%; with SNB-19 CNS, 95.1%; with U251 CNS, 97.1%; in the assay with PC-3 prostate it was 63.6%. In addition, the growth with SK-MEL-5 melanoma is 93.5%; with UACC-62 melanoma, 69%; in the assay on LOX IMVI melanoma, 92.4%; with SK-MEL-28 melanoma it was 103%.

`O=C(O)c1ccc(-n2cc(CNc3cccc(Cl)c3)c(-c3ccc(F)cc3)n2)cc1`: the growth in the assay on HCT-15 colon is 80.7%; in the assay on HT29 colon, 111%; with SNB-75 CNS it was 120%; in the assay with SNB-19 CNS it was 99.3%; with U251 CNS, 101%; in the assay on PC-3 prostate, 94%. The growth with SK-MEL-5 melanoma was 91.7%; in the assay with UACC-62 melanoma, 74.3%; in the assay on LOX IMVI melanoma, 74.2%; with SK-MEL-28 melanoma, 101%.

Turning to `O=C(NCCN1CCCC1)c1ccc(-c2nc3ccc4[nH]ncc4c3c3c2CCCC3)cc1`, the growth was 26.1% in the assay on HCT-15 colon; 4.8% (active) in the assay on HT29 colon; 33.7% with SNB-75 CNS; 7.71% (active) in the assay with SNB-19 CNS; 10.7% in the assay on U251 CNS; 8.15% (active) with PC-3 prostate. The growth in the assay on SK-MEL-5 melanoma is 5.04% (active); in the assay on UACC-62 melanoma, 18.4%; in the assay on LOX IMVI melanoma, -89.6% (active); in the assay with SK-MEL-28 melanoma, 5.05% (active).

As for `O=C(NCc1ncc[nH]1)c1ccc(-c2nc3ccc4[nH]ncc4c3c3c2CCCC3)cc1`, the growth in the assay with HCT-15 colon was 48%; in the assay with HT29 colon, 22.3%; in the assay on SNB-75 CNS, 30.1%; in the assay on SNB-19 CNS, 13.9%; with U251 CNS, 13.2%; in the assay with PC-3 prostate it was 2.66% (active). Further, the growth with SK-MEL-5 melanoma is 8.91% (active); in the assay on UACC-62 melanoma, 4.94% (active); in the assay on LOX IMVI melanoma, 3.29% (active); in the assay with SK-MEL-28 melanoma, -1.75% (active).

In the case of `C#CCC#CCN1CCC[C@H]1C(=O)NCC(=O)OC`, the growth was 102% in the assay on HCT-15 colon; 104% in the assay with HT29 colon; 105% in the assay on SNB-75 CNS; 98.9% with SNB-19 CNS; 103% with U251 CNS; 98.4% with PC-3 prostate. Moreover, the growth in the assay with SK-MEL-5 melanoma was 100%; with UACC-62 melanoma, 104%; in the assay on LOX IMVI melanoma it was 94.4%; in the assay on SK-MEL-28 melanoma, 101%.

`COc1cc(-c2nn(C(C)(C)C)cc2-c2ccnc(NCCCNS(=O)(=O)c3cccc(F)c3)n2)ccc1Cl`: the growth in the assay on HCT-15 colon is 63.7%; in the assay on HT29 colon it was 65.1%; in the assay with SNB-75 CNS, 46.2%; in the assay with SNB-19 CNS it was 93.4%; in the assay on U251 CNS, 88.3%; in the assay on PC-3 prostate, 51.3%. Further, the growth in the assay with SK-MEL-5 melanoma was 81.8%; with UACC-62 melanoma, 69.2%; in the assay on LOX IMVI melanoma it was 67.2%; in the assay on SK-MEL-28 melanoma it was 91.6%.

With `COc1cc2c(cc1OC)C(Sc1ccc(C)cc1)c1c(nc(N)c(C#N)c1N)O2` (stereo not given), the growth is -74.3% (active) in the assay on HCT-15 colon; -21.2% (active) in the assay with HT29 colon; 29% in the assay on SNB-75 CNS; -68.9% (active) with SNB-19 CNS; -69.9% (active) in the assay on U251 CNS; -71.1% (active) with PC-3 prostate. For the same compound, the growth with SK-MEL-5 melanoma is -94.6% (active); with UACC-62 melanoma it was -45% (active); with LOX IMVI melanoma, -90.5% (active); with SK-MEL-28 melanoma, -80.3% (active).

Turning to `N#Cc1c(Nc2ccccc2)nn2c(-c3ccc([N+](=O)[O-])cc3)ccnc12`, the growth was 99.3% in the assay with HCT-15 colon; 103% in the assay with HT29 colon; 102% in the assay with SNB-75 CNS; 100% with SNB-19 CNS; 99.8% in the assay with U251 CNS; 103% with PC-3 prostate. Moreover, the growth is 88.6% with SK-MEL-5 melanoma, 93.3% in the assay with UACC-62 melanoma, 93.7% with LOX IMVI melanoma and 100% in the assay on SK-MEL-28 melanoma.

Consider `COc1ccc(C2c3sc4c(C)cccc4c3Oc3nc(CC(=O)Nc4ccccc4)[nH]c(=O)c32)cc1` (stereo not given), for which the growth was 51.9% in the assay with HCT-15 colon; 94.1% in the assay on HT29 colon; 39.4% in the assay with SNB-75 CNS; 89% in the assay with SNB-19 CNS; 106% in the assay with U251 CNS; 83.1% with PC-3 prostate. Moreover, the growth in the assay with SK-MEL-5 melanoma was 76.9%; in the assay on UACC-62 melanoma, 63.2%; with LOX IMVI melanoma, 48.5%; with SK-MEL-28 melanoma it was 76%.

(Values after PubChem BioAssay (NCI).)
